{"source": "the supplement of paper PMC10849652", "experiment_in_all_cases": "log2 fold change, soluble protein after heating vs DMSO (PISA); higher = thermal stabilisation; K562 lysate, 10 uM; active = over 0.2 and 3.5 SD of the protein, either way, in both replicates (recomputed)", "key": {"[1]": {"compound": "C1=CC=C(C=C1)[C@H](COC2=CC3=C(C=C2)NC(=O)N3)NC(=O)C4=CC=CN(C4=O)CC5=CC(=C(C=C5)F)F", "outline": "(§1)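 A 30 min treatment with 10 μM compound was applied to crude K562 extract at 1 mg/mL protein in PBS pH 7.4 with 1 mM MgCl2. Heating for 3 min spanned 48°C-58°C, after which aliquots were pooled, adjusted to 0.5% NP-40 at 4°C and spun at 21,000xg for 90 min. TMTpro 16plex LC-MS/MS of the supernatant, with channel sums equalised, gave values recorded as log-two fold change in thermal stability against solvent controls, from duplicates.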"}, "[2]": {"compound": "CC1=C(SC2=C1C(=N[C@H](C3=NN=C(N32)C)CC(=O)N)C4=CC=C(C=C4)Cl)C", "outline": "as §1"}, "[3]": {"compound": "Cc1sc2c(c1C)C(c1ccc(Cl)cc1)=N[C@@H](CC(=O)OC(C)(C)C)c1nnc(C)n1-2", "outline": "as §1"}, "[4]": {"compound": "c1ccc([C@@H]2C[C@H]2NC2CCNCC2)cc1", "outline": "as §1"}, "[5]": {"compound": "CC1=C2C(=CC=C1)N=C(N(C2=O)C3=CC=CC=C3C)CN4C=NC5=C(N=CN=C54)N", "outline": "as §1"}, "IRAK-1-4 Inhibitor I": {"compound": "C1COCCN1CCN2C3=CC=CC=C3N=C2NC(=O)C4=CC(=CC=C4)[N+](=O)[O-] [IRAK-1-4 Inhibitor I]", "outline": "as §1"}}, "note": "Targets with a hit are over-represented here; the source holds about 8,800 in all. About 0.5% of all pairs of compound and target were hits. Unmarked numbers belong to inactive results."}
{"target": "C6orf120 (UniProt Q7Z4R8)", "sequence (Q7Z4R8 whole entry, looked up)": "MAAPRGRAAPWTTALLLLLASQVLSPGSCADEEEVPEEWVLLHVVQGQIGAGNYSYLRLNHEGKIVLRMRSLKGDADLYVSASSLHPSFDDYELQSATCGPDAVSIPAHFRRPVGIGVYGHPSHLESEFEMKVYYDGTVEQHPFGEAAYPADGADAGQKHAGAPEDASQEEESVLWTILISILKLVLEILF", "values": [{"measurement": "log2 fold change", "setting": "[1]", "result": -0.101}, {"measurement": "log2 fold change", "setting": "[2]", "result": -0.015}, {"measurement": "log2 fold change", "setting": "[3]", "result": -0.131}, {"measurement": "log2 fold change", "setting": "[4]", "result": 0.137}]}
{"target": "BRAF, A0A2R8Y8E0", "values": [{"measurement": "log2 fold change", "setting": "[5]", "result": -0.13}]}
{"target": "C9orf72 (UniProt Q96LT7)", "sequence (Q96LT7 whole entry, looked up)": "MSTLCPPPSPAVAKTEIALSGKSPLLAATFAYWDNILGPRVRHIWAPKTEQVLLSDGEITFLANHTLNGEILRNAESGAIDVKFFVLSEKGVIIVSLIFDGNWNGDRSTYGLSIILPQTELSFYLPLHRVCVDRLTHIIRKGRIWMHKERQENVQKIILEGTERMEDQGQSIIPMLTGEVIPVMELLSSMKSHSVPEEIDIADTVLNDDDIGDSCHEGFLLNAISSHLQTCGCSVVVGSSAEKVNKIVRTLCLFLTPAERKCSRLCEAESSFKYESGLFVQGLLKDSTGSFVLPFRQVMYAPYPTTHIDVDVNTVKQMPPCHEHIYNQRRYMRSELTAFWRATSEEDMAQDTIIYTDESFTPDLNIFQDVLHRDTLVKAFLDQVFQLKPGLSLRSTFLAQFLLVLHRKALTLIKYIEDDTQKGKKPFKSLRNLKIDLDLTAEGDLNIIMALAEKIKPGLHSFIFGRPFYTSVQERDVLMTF", "values": [{"measurement": "log2 fold change", "setting": "[1]", "result": -0.012}, {"measurement": "log2 fold change", "setting": "[2]", "result": 0.049}, {"measurement": "log2 fold change", "setting": "[3]", "result": -0.028}, {"measurement": "log2 fold change", "setting": "[4]", "result": 0.002}]}
{"target": "CANX (UniProt D6RHJ3)", "values": [{"measurement": "log2 fold change", "setting": "[5]", "result": 0.072}]}
{"target": "BICRA (UniProt Q9NZM4)", "values": [{"measurement": "log2 fold change", "setting": "[1]", "result": -0.077}, {"measurement": "log2 fold change", "setting": "[2]", "result": 0.208}, {"measurement": "log2 fold change", "setting": "[3]", "result": -0.122}, {"measurement": "log2 fold change", "setting": "[4]", "result": -0.142}]}
{"target": "CDKL5 (UniProt O76039)", "sequence (O76039 whole entry, looked up)": "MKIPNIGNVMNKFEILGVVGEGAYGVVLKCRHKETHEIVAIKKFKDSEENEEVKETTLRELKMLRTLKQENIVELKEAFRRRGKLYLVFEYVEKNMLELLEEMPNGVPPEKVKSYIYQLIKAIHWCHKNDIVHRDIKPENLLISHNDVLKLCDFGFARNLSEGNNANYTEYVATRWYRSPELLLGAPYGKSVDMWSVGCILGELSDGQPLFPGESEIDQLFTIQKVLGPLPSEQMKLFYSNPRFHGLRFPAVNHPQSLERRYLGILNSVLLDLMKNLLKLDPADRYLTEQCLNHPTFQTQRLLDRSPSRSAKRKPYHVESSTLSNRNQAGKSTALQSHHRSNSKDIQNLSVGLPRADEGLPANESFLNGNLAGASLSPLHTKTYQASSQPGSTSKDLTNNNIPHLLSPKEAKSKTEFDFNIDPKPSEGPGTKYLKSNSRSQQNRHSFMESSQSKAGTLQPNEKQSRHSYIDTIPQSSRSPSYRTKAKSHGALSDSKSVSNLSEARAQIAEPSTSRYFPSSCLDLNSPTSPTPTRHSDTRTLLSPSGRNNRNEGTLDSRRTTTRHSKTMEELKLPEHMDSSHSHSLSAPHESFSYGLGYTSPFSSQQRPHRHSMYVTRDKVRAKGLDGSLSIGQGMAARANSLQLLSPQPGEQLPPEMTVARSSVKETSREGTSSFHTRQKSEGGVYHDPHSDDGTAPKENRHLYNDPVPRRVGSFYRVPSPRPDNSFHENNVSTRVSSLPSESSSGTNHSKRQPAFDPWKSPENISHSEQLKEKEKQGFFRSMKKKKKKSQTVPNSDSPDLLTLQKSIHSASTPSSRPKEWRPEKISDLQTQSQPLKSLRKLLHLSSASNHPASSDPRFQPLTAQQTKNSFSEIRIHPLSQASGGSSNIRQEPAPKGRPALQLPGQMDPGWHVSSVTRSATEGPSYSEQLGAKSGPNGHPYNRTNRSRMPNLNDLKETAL", "values": [{"measurement": "log2 fold change", "setting": "[5]", "result": 0.043}, {"measurement": "log2 fold change", "setting": "[3]", "result": -0.139}, {"measurement": "log2 fold change", "setting": "[4]", "result": -0.132}]}
{"target": "ATF7IP2 (UniProt Q5U623)", "values": [{"measurement": "log2 fold change", "setting": "[1]", "result": 0.162}, {"measurement": "log2 fold change", "setting": "[2]", "result": 0.01}, {"measurement": "log2 fold change", "setting": "[5]", "result": 0.101}, {"measurement": "log2 fold change", "setting": "[4]", "result": 0.017}]}
{"target": "BCORL1 isoform 3 (UniProt Q5H9F3)", "values": [{"measurement": "log2 fold change", "setting": "IRAK-1-4 Inhibitor I", "result": -0.141}, {"measurement": "log2 fold change", "setting": "[5]", "result": 0.029}, {"measurement": "log2 fold change", "setting": "[3]", "result": 0}, {"measurement": "log2 fold change", "setting": "[4]", "result": -0.382}]}
{"target": "ATXN2 (UniProt F8WB06)", "values": [{"measurement": "log2 fold change", "setting": "[3]", "result": -0.014}]}
{"target": "C1orf131 isoform 5 (UniProt Q8NDD1)", "values": [{"measurement": "log2 fold change", "setting": "[5]", "result": 0.096}, {"measurement": "log2 fold change", "setting": "[3]", "result": -0.009}, {"measurement": "log2 fold change", "setting": "[4]", "result": -0.108}]}
{"target": "CHD9 (UniProt Q3L8U1)", "sequence (Q3L8U1 whole entry, looked up)": "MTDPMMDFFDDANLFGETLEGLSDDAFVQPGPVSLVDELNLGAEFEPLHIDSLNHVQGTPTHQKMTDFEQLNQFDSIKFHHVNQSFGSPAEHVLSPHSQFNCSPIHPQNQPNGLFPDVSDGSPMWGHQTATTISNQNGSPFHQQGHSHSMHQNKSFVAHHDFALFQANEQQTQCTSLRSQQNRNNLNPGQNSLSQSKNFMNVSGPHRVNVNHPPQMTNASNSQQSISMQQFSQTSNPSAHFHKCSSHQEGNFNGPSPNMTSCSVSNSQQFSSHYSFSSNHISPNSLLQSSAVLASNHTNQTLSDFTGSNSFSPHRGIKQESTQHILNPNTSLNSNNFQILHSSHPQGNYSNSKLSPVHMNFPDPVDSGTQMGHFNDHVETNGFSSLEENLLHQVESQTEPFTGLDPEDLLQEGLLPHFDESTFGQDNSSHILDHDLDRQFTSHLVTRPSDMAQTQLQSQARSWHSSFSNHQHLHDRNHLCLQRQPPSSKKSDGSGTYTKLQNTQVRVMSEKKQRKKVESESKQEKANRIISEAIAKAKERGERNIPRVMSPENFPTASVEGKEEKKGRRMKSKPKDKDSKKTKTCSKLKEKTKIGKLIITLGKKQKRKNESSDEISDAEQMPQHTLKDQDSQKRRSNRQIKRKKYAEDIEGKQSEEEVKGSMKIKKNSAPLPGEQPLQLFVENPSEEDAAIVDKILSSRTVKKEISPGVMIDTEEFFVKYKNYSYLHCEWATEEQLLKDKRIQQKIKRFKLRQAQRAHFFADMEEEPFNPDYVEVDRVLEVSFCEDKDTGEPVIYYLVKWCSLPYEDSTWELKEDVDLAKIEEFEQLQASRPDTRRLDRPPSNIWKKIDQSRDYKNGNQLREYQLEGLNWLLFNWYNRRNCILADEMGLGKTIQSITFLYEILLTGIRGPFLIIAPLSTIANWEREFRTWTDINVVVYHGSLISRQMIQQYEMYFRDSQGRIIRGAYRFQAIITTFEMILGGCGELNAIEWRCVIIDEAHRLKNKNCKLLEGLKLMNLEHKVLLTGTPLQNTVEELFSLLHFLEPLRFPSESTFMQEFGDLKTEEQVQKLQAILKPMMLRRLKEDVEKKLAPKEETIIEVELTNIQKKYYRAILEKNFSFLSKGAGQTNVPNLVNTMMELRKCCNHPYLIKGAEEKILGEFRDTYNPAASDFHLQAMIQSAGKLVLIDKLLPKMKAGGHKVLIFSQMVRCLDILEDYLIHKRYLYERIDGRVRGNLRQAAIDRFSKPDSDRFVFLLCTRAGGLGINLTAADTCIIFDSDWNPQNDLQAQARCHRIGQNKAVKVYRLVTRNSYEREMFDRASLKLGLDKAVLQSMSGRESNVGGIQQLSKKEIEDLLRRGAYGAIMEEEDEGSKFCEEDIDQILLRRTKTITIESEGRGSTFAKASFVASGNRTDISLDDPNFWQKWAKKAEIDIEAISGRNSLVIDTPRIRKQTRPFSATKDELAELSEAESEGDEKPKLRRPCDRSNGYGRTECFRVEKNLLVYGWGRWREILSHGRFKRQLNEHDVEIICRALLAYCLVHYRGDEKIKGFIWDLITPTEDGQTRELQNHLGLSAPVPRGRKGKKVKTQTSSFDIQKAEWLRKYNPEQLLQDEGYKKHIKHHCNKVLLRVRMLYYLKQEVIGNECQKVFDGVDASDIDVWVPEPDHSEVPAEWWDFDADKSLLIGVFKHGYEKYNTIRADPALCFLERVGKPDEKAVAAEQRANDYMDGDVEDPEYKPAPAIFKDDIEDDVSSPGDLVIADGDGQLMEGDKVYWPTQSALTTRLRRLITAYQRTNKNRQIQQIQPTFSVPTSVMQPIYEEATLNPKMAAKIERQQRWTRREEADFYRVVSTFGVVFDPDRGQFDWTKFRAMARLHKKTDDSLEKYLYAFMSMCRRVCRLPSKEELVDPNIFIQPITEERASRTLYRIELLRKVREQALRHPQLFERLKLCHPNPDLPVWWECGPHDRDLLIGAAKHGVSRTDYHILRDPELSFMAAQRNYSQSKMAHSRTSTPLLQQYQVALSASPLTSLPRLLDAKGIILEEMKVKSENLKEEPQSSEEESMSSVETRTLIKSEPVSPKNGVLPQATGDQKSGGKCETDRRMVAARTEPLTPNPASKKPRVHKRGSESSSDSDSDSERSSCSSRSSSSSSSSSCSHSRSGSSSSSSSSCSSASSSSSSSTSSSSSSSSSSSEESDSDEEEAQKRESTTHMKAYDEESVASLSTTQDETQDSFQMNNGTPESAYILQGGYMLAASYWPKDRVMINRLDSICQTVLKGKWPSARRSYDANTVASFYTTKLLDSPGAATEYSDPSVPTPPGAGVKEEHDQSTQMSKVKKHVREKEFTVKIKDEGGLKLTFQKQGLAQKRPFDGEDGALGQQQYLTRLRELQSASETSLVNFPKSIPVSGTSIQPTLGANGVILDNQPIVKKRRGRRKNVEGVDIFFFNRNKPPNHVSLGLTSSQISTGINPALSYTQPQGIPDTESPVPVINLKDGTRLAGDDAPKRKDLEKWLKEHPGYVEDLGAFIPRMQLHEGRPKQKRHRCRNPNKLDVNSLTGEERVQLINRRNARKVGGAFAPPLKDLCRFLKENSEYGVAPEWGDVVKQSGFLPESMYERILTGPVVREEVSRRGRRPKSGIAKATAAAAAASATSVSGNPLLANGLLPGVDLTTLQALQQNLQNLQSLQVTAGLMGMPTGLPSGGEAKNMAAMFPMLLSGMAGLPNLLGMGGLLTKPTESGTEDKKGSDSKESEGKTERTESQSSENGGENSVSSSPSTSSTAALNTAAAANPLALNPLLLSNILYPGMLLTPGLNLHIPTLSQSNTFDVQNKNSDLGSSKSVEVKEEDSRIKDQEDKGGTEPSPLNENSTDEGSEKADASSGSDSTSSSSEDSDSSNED", "values": [{"measurement": "log2 fold change", "setting": "[5]", "result": -0.074}, {"measurement": "log2 fold change", "setting": "[3]", "result": 0.236}, {"measurement": "log2 fold change", "setting": "[4]", "result": 0.232}]}
{"target": "CASP7 isoform 3 (UniProt P55210)", "values": [{"measurement": "log2 fold change", "setting": "[1]", "result": 0.035}, {"measurement": "log2 fold change", "setting": "[2]", "result": -0.02}, {"measurement": "log2 fold change", "setting": "[3]", "result": -0.105}]}
{"target": "CEBPZOS (UniProt A8MTT3)", "sequence (A8MTT3 whole entry, looked up)": "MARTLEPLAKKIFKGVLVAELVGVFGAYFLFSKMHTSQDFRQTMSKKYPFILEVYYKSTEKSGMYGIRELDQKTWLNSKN", "values": [{"measurement": "log2 fold change", "setting": "[5]", "result": -0.03}, {"measurement": "log2 fold change", "setting": "[3]", "result": -0.006}, {"measurement": "log2 fold change", "setting": "[4]", "result": 0.018}]}
{"target": "CDK11A (UniProt Q9UQ88)", "values": [{"measurement": "log2 fold change", "setting": "[1]", "result": -0.046}, {"measurement": "log2 fold change", "setting": "[2]", "result": 0.025}, {"measurement": "log2 fold change", "setting": "[3]", "result": 0.091}, {"measurement": "log2 fold change", "setting": "[4]", "result": 0}]}
{"target": "CASC1 (UniProt Q6TDU7)", "values": [{"measurement": "log2 fold change", "setting": "[1]", "result": -0.256}, {"measurement": "log2 fold change", "setting": "[2]", "result": 0.037}, {"measurement": "log2 fold change", "setting": "[4]", "result": 0.046}]}
{"target": "BMT2 (UniProt Q1RMZ1)", "values": [{"measurement": "log2 fold change", "setting": "[4]", "result": 0.123}]}
{"target": "CHD4, A0A2R8Y521", "values": [{"measurement": "log2 fold change", "setting": "[3]", "result": -0.136}]}
{"target": "CD80 (UniProt P33681)", "values": [{"measurement": "log2 fold change", "setting": "[5]", "result": 0.032}, {"measurement": "log2 fold change", "setting": "[3]", "result": 0.018}, {"measurement": "log2 fold change", "setting": "[4]", "result": 0.048}]}
{"target": "BNIP3 (UniProt Q12983)", "values": [{"measurement": "log2 fold change", "setting": "[1]", "result": 0.034}, {"measurement": "log2 fold change", "setting": "[2]", "result": -0.053}, {"measurement": "log2 fold change", "setting": "[3]", "result": -0.023}, {"measurement": "log2 fold change", "setting": "[4]", "result": -0.074}]}
{"target": "C3AR1 (UniProt Q16581)", "sequence (Q16581 whole entry, looked up)": "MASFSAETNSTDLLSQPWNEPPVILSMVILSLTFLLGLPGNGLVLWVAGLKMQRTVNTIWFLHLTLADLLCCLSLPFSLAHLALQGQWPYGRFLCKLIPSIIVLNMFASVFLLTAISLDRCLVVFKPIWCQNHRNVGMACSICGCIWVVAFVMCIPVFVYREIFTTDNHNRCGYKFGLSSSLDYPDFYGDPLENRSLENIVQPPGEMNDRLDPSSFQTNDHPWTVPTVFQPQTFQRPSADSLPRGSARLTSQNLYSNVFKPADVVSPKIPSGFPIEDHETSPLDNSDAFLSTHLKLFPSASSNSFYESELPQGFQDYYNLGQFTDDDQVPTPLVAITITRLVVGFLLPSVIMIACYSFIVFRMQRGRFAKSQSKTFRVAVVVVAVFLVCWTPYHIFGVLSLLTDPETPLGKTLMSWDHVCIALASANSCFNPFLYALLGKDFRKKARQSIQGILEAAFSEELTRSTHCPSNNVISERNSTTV", "values": [{"measurement": "log2 fold change", "setting": "[1]", "result": 0.121}, {"measurement": "log2 fold change", "setting": "[2]", "result": 0.024}, {"measurement": "log2 fold change", "setting": "[4]", "result": -0.083}]}
